Bioassay records: PubChem, National Center for Advancing Translational Sciences (NCATS)
A selection: hits, their analogues and other compounds. The true share with any hit is near 11%.
JMJD2A Tudor = JMJD2A Tudor domain (human) inhibition. AID 504339. AlphaScreen JMJD2A-Tudor / H3K4me3 peptide binding. Potency, µM (titrated, usually from 114 µM), actives largely listed as inhibitors. O75164. 390,000 tested, 4.4% active; note: nearly all actives have a fitted effect of over 50% in size
HP1b binding inh = HP1-beta chromodomain-methylated histone interaction inhibition; P83916; AlphaScreen HP1-beta / biotin-H3K9me3 peptide binding; Potency, µM (titrated, usually from 114 µM), hits mostly inhibitors; 390,000 tested, 0.56% active; note: nearly all actives have a fitted effect of over 70% in size
Target sequence (P83916 whole entry, looked up): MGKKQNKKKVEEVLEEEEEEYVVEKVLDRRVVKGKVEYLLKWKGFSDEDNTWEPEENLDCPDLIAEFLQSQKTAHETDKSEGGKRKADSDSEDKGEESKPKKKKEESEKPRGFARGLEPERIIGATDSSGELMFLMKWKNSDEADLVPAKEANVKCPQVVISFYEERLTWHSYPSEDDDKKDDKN
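AlphaScreen: HP1-beta (50 nM) preformed 30 min with biotin-H3(1-18)K9me3 peptide (50 nM) in PBS pH 7.4, 0.01% Tween-20. Compound added for 30 min at RT, then streptavidin donor/nickel chelate acceptor beads (10 ug/mL) for 30 min.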
G9a block = inhibitors of human histone lysine methyltransferase G9a | 350,000 tested, 8.8% active | G9a H3K9 monomethylation, AlphaScreen, 2 h | AID 504332 | Potency, µM (series often up to 102 µM), most hits filed as inhibitors | Q96KQ7; note: nearly all actives have a fitted effect of over 75% in size
Target sequence (Q96KQ7 913-1193 limits assumed): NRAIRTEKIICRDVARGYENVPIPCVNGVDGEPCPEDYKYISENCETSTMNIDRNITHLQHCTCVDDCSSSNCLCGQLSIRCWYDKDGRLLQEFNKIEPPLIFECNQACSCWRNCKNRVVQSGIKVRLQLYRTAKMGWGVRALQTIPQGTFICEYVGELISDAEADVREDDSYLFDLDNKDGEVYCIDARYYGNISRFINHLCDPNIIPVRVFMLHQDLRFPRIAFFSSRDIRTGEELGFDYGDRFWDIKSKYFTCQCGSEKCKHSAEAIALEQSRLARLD
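Compounds were preincubated with 20 nM G9a for 15 min, after which biotinylated H3K9 peptide (500 nM) and SAM (20 uM) started a 2 h room-temperature reaction. Monomethylated product was quantified by antibody-based AlphaScreen chemiluminescence.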
BAZ2B block = inhibitors of human BAZ2B bromodomain; Q9UIF8; AlphaScreen BAZ2B-H3K14Ac peptide displacement; Potency, µM (titrated, usually from 114 µM), most hits filed as inhibitors; 360,000 tested, 4.4% active; note: nearly all actives have a fitted effect of over 60% in size
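AlphaScreen luminescence quantifies BAZ2B engagement of H3K14Ac peptide; the protein and biotinylated peptide are both at 50 nM final, buffer PBS pH 7.4 with 0.01% Tween-20, all steps at room temperature.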
L3MBTL1 inh = inhibitors of human L3MBTL1; Q9Y468; AlphaScreen L3MBTL1–H3K9me1 peptide binding; Potency, µM (doses to about 57.1 µM), actives largely listed as inhibitors; 230,000 tested, 0.66% active; AID 485360; note: nearly all actives have a fitted effect of over 60% in size
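First, the protein-peptide complex forms for 30 min at room temperature (L3MBTL1 50 nM, biotinylated H3K9me1 peptide 75 nM). Next, compounds are pin-transferred and incubated 30 min. Finally, AlphaScreen beads are added and read after 30 min.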
Hits are given with their value; 0 = inactive; ? = inconclusive; - = no result shown; [ ] = remark or other dose. Calls come from the whole dose curve; as a rule, active = well fitted inhibition curve with a large enough effect; inconclusive = small, poorly fitted or top-dose-only effect; inactive = no such curve, though single readings can be large or run the other way.

SMILES	JMJD2A Tudor	HP1b binding inh	G9a block	BAZ2B block	L3MBTL1 inh
CCCN(C(=O)c1cc2c(=O)oc3ccccc3c2s1)c1ccc(CC)cc1	0	0	0	0	-
CC1(OC(=O)CCc2ccccc2)C(=O)C=C2C=C(c3ccc(C#N)cc3)N(C3CCCCC3)C=C2C1=O (centres undefined)	?	0	0	?	-
CCn1ccc(C(=O)NC2C(=O)N3C(C(=O)O)=C(C)CSC23)n1 (centres undefined)	0	0	22.4µM	?	0
c1ccc(NCCCNc2ccccc2)cc1	?	0	?	50µM	0[11.4 µM]
Cc1ccn2c(Nc3ccc(F)cc3)c(-c3ccc(C)o3)nc2c1	0	0	0	0	-
CCc1nc(SC)ncc1C(=O)NCc1cccc(Br)c1	0	0	0	0	-
COc1ccc(C(=O)N/C(=C/c2ccco2)C(=O)NCc2ccco2)cc1	0	0	?	0	-
CCOc1ccc(C2C(=O)N(C3CCCCCC3)CC(=O)N2CCc2ccccc2)cc1OC (centres undefined)	0	0	?	0	-
C=CCn1c(SCC(=O)Nc2ccc(C)cc2C)nnc1-c1cccnc1	0	0	0	0	-
Cc1nnc(Sc2cc(NCCCO)c([N+](=O)[O-])c3nonc23)s1	28µM	13µM	5.6µM	0	0
CCc1ccc(C2=NN(C(C)=O)C(c3ccco3)C2)cc1 (centres undefined)	0	0	-	?	0
COc1ccccc1Nc1nc(N)nc(CN2CCC(C)CC2)n1	?	0	0	0	-
COC(=O)C1=C(O)/C(=C\c2ccc(CNC(=O)C(=O)Nc3ccc(C)cc3)o2)N=C1C	?	0	32µM	32µM	7.9µM
CCCn1c(N)c(C(=O)CN(C)CC(=O)Nc2cc(C)ccc2C)c(=O)[nH]c1=O	0	0	50µM	0	0
Cc1ccc(C(=O)N/C(=C\c2ccccc2)C(=O)NCc2ccncc2)cc1	0	0	0[0.0925 µM]	50µM	0
COc1ccc(NC(=O)c2c(NCc3ccc(N(C)C)cc3)sc3c2CCC3)cc1	56µM	?	11µM	32µM	-
CN(c1ccccc1)S(=O)(=O)c1ccc(Cl)c(C(=O)Nc2ccc(N3CCOCC3)cc2)c1	?	0	50µM	?	0
COc1ccc(OC)c(NC(=O)CN2C(=O)C(C)N(c3ccc(C)cc3)C2=O)c1 (centres undefined)	0	0	0	0	0
Cc1cccc(C(=O)NNC(=O)/C=C/C(=O)O)c1	0	0	35.5µM	0	-
S=C(NCCCc1cnc[nH]1)NCCCN(Cc1ccc(Cl)c(Cl)c1)c1ccccn1	44.7µM	-	-	-	-
COC(=O)C1=C[C@@H](C(=O)OC)C2C3=C(C(=O)[C@]2(C)NC(=O)c2ccccc2)[C@H](C)n2c(=O)n(C)c(=O)n2[C@@H]3C1 (some centres undefined)	0	0	-	-	-
CCO/C(=C/c1sc2ccc(OC)cc2[n+]1CCCS(=O)(=O)[O-])CC	0	0	0	0	-
COC(C(=O)N/N=C(\C)c1ccc(O)cc1)c1ccccc1 (centres undefined)	0	0	0	0	0
C=CCN1C(=O)CSc2ccc(C(=O)NCc3ccco3)cc21	0	0	40µM	0	0
CCOc1ccc2c(c1)[C@@H]1C=CC[C@@H]1[C@H](c1ccccc1Cl)N2	44.7µM	?	11.2µM	28.2µM	-
SMILES	JMJD2A Tudor	HP1b binding inh	G9a block	BAZ2B block	L3MBTL1 inh
CC(=O)OCC(NC(=O)C(Cc1ccccc1)NC(=O)OC(C)(C)C)C1OC(n2cc(C)c(=O)[nH]c2=O)C(OC(C)=O)C1OC(C)=O (centres undefined)	0	0	-	-	-
CCC(CC)C(=O)Nc1nnc(S(=O)(=O)N2CCc3ccccc32)s1	0	0	7.1µM	?	0
CCc1cc(C(=O)Nc2c(C)nn(Cc3ccc(C)cc3)c2C)no1	0	0	0	0	-
COc1ccc(Cn2c(SCc3ccc(C(=O)NCc4cccs4)cc3)nc3ccncc32)cc1	0	0	0	0	-
O=C(Cn1c(=O)oc2ccccc21)Nc1nc(-c2ccccc2)cs1	0	0	0	0	0
O=C(CSc1ccc([N+](=O)[O-])cn1)Nc1nccs1	0	0	0	0	-
O=C1NC(=Nc2ccccc2)S/C1=C\c1ccccc1	0	0	0[0.501 µM]	0	0[2.29 µM]
COc1ccc(C(=O)OCc2c(-c3ccccc3)ncc3ccccc23)cc1	0	0	-	-	0
Cc1nc2c(C(=O)NCCC(C)C)c[nH]n2c(=O)c1Cl	0	0	?	0	0
